Laboratory results as given in paper PMC7826789 (International Journal of Molecular Sciences, 2021).

Experiments:
Settings in all cases: Compound Concentration (nM):1000
PLK3 = tested on: PLK3
PLK4 = tested on: PLK4
PRKCD = tested on: PRKCD
PRKCE = tested on: PRKCE
PRKCH = tested on: PRKCH
PRKCI = tested on: PRKCI
PRKCQ = tested on: PRKCQ
PRKD1 = tested on: PRKD1
PRKD2 = tested on: PRKD2
PRKD3 = tested on: PRKD3
PRKG1 = tested on: PRKG1
PRKG2 = tested on: PRKG2
PRKR = tested on: T1, PRKR
T1 construct: gene EIF2AK2

PRKX = tested on: PRKX
PRP4 = tested on: T2, PRP4
T2 construct: gene PRPF4B

PYK2 = tested on: T3, PYK2
T3 construct: gene PTK2B

QSK = tested on: T4, QSK
T4 construct: gene KIAA0999

RAF1 = tested on: RAF1
RET(M918T) = tested on: RET(M918T)
RET(V804L) = tested on: RET(V804L)
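Further: KINOMEscan scanMAX binding as percent activity remaining versus control; lower means stronger binding.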

| SMILES | Percent Control (PLK3) [%] | Percent Control (PLK4) [%] | Percent Control (PRKCD) [%] | Percent Control (PRKCE) [%] | Percent Control (PRKCH) [%] | Percent Control (PRKCI) [%] | Percent Control (PRKCQ) [%] | Percent Control (PRKD1) [%] | Percent Control (PRKD2) [%] | Percent Control (PRKD3) [%] | Percent Control (PRKG1) [%] | Percent Control (PRKG2) [%] | Percent Control (PRKR) [%] | Percent Control (PRKX) [%] | Percent Control (PRP4) [%] | Percent Control (PYK2) [%] | Percent Control (QSK) [%] | Percent Control (RAF1) [%] | Percent Control (RET(M918T)) [%] | Percent Control (RET(V804L)) [%] |
| --- | --- | --- | --- | --- | --- | --- | --- | --- | --- | --- | --- | --- | --- | --- | --- | --- | --- | --- | --- | --- |
| CCS(=O)(=O)c1ccc(OC)c(Nc2ncc(-c3cccc(F)c3)o2)c1 [GW621970X] | 100 | 40 | 100 | 100 | 100 | 100 | 100 | 100 | 100 | 85 | 100 | 100 | 76 | 100 | 100 | 100 | 99 | 100 | 52 | 84 |
| Cl.O=C(Nc1ccc(Oc2ccc3[nH]c(NC(=O)c4ccccc4)nc3c2)cc1)Nc1cc(C(F)(F)F)ccc1F [GW709042A] | 92 | 77 | 87 | 100 | 100 | 90 | 100 | 100 | 100 | 83 | 91 | 88 | 85 | 100 | 100 | 100 | 100 | 27 | 2.5 | 3.6 |
| Cl.O=C(Nc1ccc(Oc2ccc3[nH]c(NC(=O)c4ccco4)nc3c2)cc1)Nc1cc(C(F)(F)F)ccc1F [GW683134A] | 86 | 100 | 99 | 100 | 92 | 100 | 100 | 68 | 100 | 82 | 96 | 88 | 68 | 100 | 100 | 93 | 100 | 9.5 | 0.7 | 0.4 |
| COc1cccc(-c2c[nH]c3c(N/N=C/c4ccncc4)ncnc23)c1 [GW814408X] | 100 | 96 | 100 | 100 | 100 | 30 | 100 | 100 | 100 | 91 | 100 | 97 | 94 | 100 | 100 | 100 | 28 | 74 | 79 | 95 |
| Nc1ncnc2occ(-c3ccc(NC(=O)Nc4cc(C(F)(F)F)ccc4F)cc3)c12 [GW770249X] | 16 | 80 | 76 | 94 | 100 | 100 | 100 | 100 | 100 | 85 | 71 | 100 | 72 | 100 | 100 | 90 | 100 | 38 | 0.8 | 0.6 |
| CN(C)c1cc2c(Nc3ccc4c(cnn4Cc4ccccc4)c3)ncnc2cn1 [GW282974X] | 100 | 66 | 100 | 100 | 97 | 88 | 100 | 100 | 95 | 89 | 100 | 93 | 76 | 80 | 100 | 83 | 95 | 100 | 82 | 93 |
| C[C@@H](Oc1cc(-n2cnc3ccc(OC4CCN(C)CC4)cc32)sc1C(N)=O)c1ccccc1Cl [GSK579289A] | 19 | 78 | 66 | 100 | 100 | 43 | 58 | 100 | 84 | 70 | 100 | 65 | 80 | 74 | 100 | 86 | 85 | 100 | 99 | 100 |
| Cc1cc(O)cc(C)c1/C=C/c1cncc(C(N)=O)c1 [GW435821X] | 90 | 85 | 87 | 93 | 100 | 100 | 90 | 100 | 100 | 79 | 100 | 100 | 94 | 100 | 100 | 100 | 86 | 58 | 100 | 100 |
| COc1cc(/C=N/Nc2ncnc3[nH]ncc23)ccc1O [GW578748X] | 52 | 36 | 78 | 100 | 100 | 63 | 96 | 100 | 100 | 85 | 100 | 22 | 41 | 100 | 100 | 100 | 90 | 100 | 4.6 | 76 |
| O=C1Nc2ccc(C(=O)c3ccco3)cc2C1=Cc1cc(Cl)c(O)c(Cl)c1 [GW406108X] | 37 | 63 | 100 | 100 | 100 | 100 | 100 | 100 | 100 | 100 | 100 | 100 | 62 | 100 | 71 | 100 | 100 | 13 | 56 | 29 |
